Many of the other results were omitted from the sample, so hits are more common in it than they were.
HIV RNase H inh-1: blocks HIV-1 RNase H cleavage of RNA/DNA duplex; RT-RNase H RNA/DNA duplex cleavage, fluorescence; inhibition, % at 10 µM; 65,000 compounds, 1.9% hits; P04585; AID 565; in the data active means inhibition above about 50%
HIV RNase H inh-2: confirmation of HIV-1 reverse transcriptase RNase H inhibitors | shares compounds with HIV RNase H inh-1 | Recombinant RT RNase H, fluorescent RNA/DNA duplex cleavage | inhibition, % at 10 µM | AID 651 | 1,000 compounds, 39% hits; in the data active means inhibition above about 48%; inconclusive means no clear call, values can overlap the other calls
Numbers without * were called inactive; ? = inconclusive.

SMILES | HIV RNase H inh-1 | others
COc1ccc(C2C=C(c3ccc(Cl)cc3)Nc3nc(NC(C)=O)nn32)cc1 (centres undefined) | 56* | HIV RNase H inh-2=11
O=C(c1ccc(Cl)cc1)N1CCN(c2nc(N3CCCCC3)nc(N3CCCCC3)n2)CC1 | 1
Cc1cc(NC(=O)CSc2nc(-c3ccco3)cc(C(F)(F)F)n2)no1 | -3
CCOc1cc2[nH]c(=O)n(CC3CCC(C(=O)NCCC(C)C)CC3)c(=O)c2cc1OCC (centres undefined) | 68* | HIV RNase H inh-2=?
Cc1ccc(OCc2nnc(NC(=O)Cc3cccs3)s2)cc1 | 62* | HIV RNase H inh-2=?
C1CNCCNCCCNCCNC1 | -4
CCC(=O)Nc1cc(C)c(NC(=O)c2ccccc2OC)cn1 | -31
COc1cccc(C(=O)Cn2c(=O)n(CC3CCCO3)c(=O)c3ccccc32)c1 (centres undefined) | -2
COc1ccc(OC)c(CCNC(=O)CS(=O)(=O)Cc2nc(-c3ccc(C)cc3)oc2C)c1 | -16
CCC(=O)OC1=C2C(=Nc3c(c(=O)n(C)c(=O)n3C)C2c2ccccc2)c2ccccc21 (centres undefined) | 2
COc1ccc(CCNc2cc(=O)[nH]c(N)n2)cc1 | 2
Cc1cc(C)nc(/N=C/c2c(O)n(C)c(=O)n(C)c2=O)n1 | -18
CC(=O)C(Sc1nn(C)c(=S)s1)C(=O)Nc1ccccc1 (centres undefined) | 27
Cc1sc(-n2c(C)cc(/C=N/n3cnnc3)c2C)c(C#N)c1C | 78* | HIV RNase H inh-2=69*
COc1ccc(CN(Cc2cc3cc4c(cc3[nH]c2=O)OCO4)C(=O)NC2CCCCC2)cc1 | 0
O=c1[nH]c(NCc2ccccc2)nc2c1CCCC2 | -11
CCOc1ccc(S(=O)(=O)Nc2cc(Sc3ncn[nH]3)c3oc(=O)sc3c2)cc1 | 88* | HIV RNase H inh-2=38*
CCCCN(CC)S(=O)(=O)c1ccc(C(=O)Nc2nnc(-c3cccs3)o2)cc1 | 74* | HIV RNase H inh-2=?
COc1ccc(NS(=O)(=O)c2ccc(NS(C)(=O)=O)cc2)cc1 | 6
N#CC1=C(N)N2C(=C(C#N)C1c1ccccc1)Sc1ccccc12 (centres undefined) | 2
CS(=O)(=O)N1CCN(C(=O)c2ccccc2F)CC1 | -10
Cn1c(=O)c2c(SCc3ccccn3)nc(-c3ccccc3)nc2n(C)c1=O | -10
CCC(=O)Nc1ccc(-c2nnc(SCC(=O)NCC3CCCO3)n2C)cc1 (centres undefined) | -16
COc1ccc(OC)c(NS(=O)(=O)Cc2ccccc2)c1 | 77* | HIV RNase H inh-2=?
O=C(NC1CS(=O)(=O)CC1NCc1ccccc1)c1ccccc1 (centres undefined) | -4
SMILES | HIV RNase H inh-1 | others
O=C(NC1CCCCC1)c1noc2c1CCCCC2 | -15
Cc1nn(-c2ccccc2)c2sc(C(=O)N3CCCCC3)cc12 | -3
c1ccc(-c2nn3c(-c4ccncc4)nnc3s2)nc1 | 64* | HIV RNase H inh-2=47
CC(=O)c1ccc(C(C)(C)c2ccc(C(C)=O)s2)s1 | -13
CN(C)c1ccc(NC(=O)Cn2ncn3c(cc4ccccc43)c2=O)cc1 | 21
OC(CN1CCN(c2cccc(C(F)(F)F)c2)CC1)c1c[nH]c2ccccc12 (centres undefined) | 12
O=C(NC1CCCCC1)c1sc(=S)n2c1[nH]c(=O)c1ccccc12 | 74* | HIV RNase H inh-2=59*
Cc1cccc(OCC(=O)Nc2cccc(-c3nnc(-c4ccccc4)o3)c2)c1C | 71* | HIV RNase H inh-2=66*
CCc1nnc(NC(=O)CN2C(=O)c3ccccc3C2=O)s1 | 4
CC(=O)Cc1nsc(NC(=O)c2ccc(-c3cccc(C(F)(F)F)c3)o2)n1 | 1
Cc1cccc(N2CCN(C(=O)COc3cc(=O)n(C)c4ccccc34)CC2C)c1 (centres undefined) | 0
O=C(Cc1ccc(S(=O)(=O)N2CCCC2)s1)Nc1nc2c(s1)CCCC2 | 76* | HIV RNase H inh-2=-3
Cc1ccnc(NC(=O)CN(C)S(=O)(=O)c2cccc3nsnc23)c1 | -34
O=c1[nH]c2cc3c(cc2cc1C(c1nnnn1C1CCCC1)N1CCSCC1)OCCO3 (centres undefined) | 61* | HIV RNase H inh-2=32
Cc1sc2nc(C(C)Sc3nnc(C)n3-c3ccccc3)[nH]c(=O)c2c1C (centres undefined) | -9
Cc1cc2n(n1)C(c1ccccc1Cl)Nc1ccccc1-2 (centres undefined) | -13
Nc1nc(C(=O)N2CCOCC2)nn1S(=O)(=O)c1ccccc1 | 1
CCOC(=O)c1sc(=S)n(C)c1N | -4
O=C(CN1CCOCC1)Nc1cccc(Cl)c1Cl | -11
O=C1N[C@@H](Cc2cnc[nH]2)C(=O)N2CCC[C@@H]12 | -11
CCOC(=O)c1cccc(NC(=O)CSc2nnc(COc3ccccc3C)o2)c1 | 10
O=S(=O)(C/C(=C/CO)S(=O)(=O)c1ccccc1)c1ccccc1 | 11
CCCCNC(=O)CN(C1CCCCC1)S(C)(=O)=O | 4
CCc1nnc(NC(=O)CSc2nnc(Cc3ccccc3)o2)s1 | -18
O=C(/C=N/O)NCc1ccncc1 | -4
SMILES | HIV RNase H inh-1 | others
COc1cc2cc3c(N)c(C(=O)NCc4ccco4)sc3nc2cc1OC | 4
COc1ccc(-c2nc3ccccc3s2)cc1O | -21
O=C(CSc1nc2c([nH]c3ccccc32)c(=O)n1-c1cccc(Cl)c1)N1CCOCC1 | 78* | HIV RNase H inh-2=67*
CCOC(=O)c1cc2sc(C)cc2n1CC(=O)Nc1cccc(C)c1C | -4
CCOC(=O)c1c(C)oc2c1c1c(c3ccccc32)OCN(Cc2cccnc2)C1 | 17
CSc1ccc(C2Nc3ccccc3-c3cc(C)nn32)cc1 (centres undefined) | 71* | HIV RNase H inh-2=-6
CCOC(=O)C1=C(C)NC(=O)NC1c1c(O)ccc2ccccc12 (centres undefined) | -3
O=C1c2sc3nc4c(c(=O)n3c2C(=O)N1c1ccccc1)CCC4 | 12
Cn1c(-c2ccc3c(c2)OCO3)cnc1NCc1cccc(Cl)c1 | -2
CC1CCN(Cc2nc3c(c(=O)n(C)c(=O)n3C)n2CCN2CCOCC2)CC1 | -5
O=C(COc1ccc(N2CC(C(=O)O)CC2=O)cc1)Nc1cccc(C(F)(F)F)c1 (centres undefined) | -2
CCOC(=O)c1c(C)oc2c1c(C=NCc1ccccn1)c(O)c1ccccc12 | -43
CCCn1nnnc1SCC(=O)c1ccc2c(c1)OCCO2 | -4
COc1ccccc1N=c1oc2c(OC)cccc2cc1C(=O)NCc1ccco1 | 70* | HIV RNase H inh-2=72*
O=C(C1CC1)N1CCN=C1SCc1ccccc1Cl | -54
CCCOc1ccc(N2C(=O)CC(N(O)c3ccccc3)C2=O)cc1 (centres undefined) | -11
CCOc1ccc2[nH]c(=O)c(CN(Cc3ccc(F)cc3)C(=O)c3ccco3)cc2c1 | 42
CCOC(=O)c1sc(NC(=O)CSc2nnc(Cc3ccccc3)o2)c(C#N)c1C | 90* | HIV RNase H inh-2=54*
Nc1nc(C2CCCN2S(=O)(=O)c2ccc(Cl)cc2)cs1 (centres undefined) | -24
CC(=O)c1cc2c(cc1NC(=O)CN1CCCCC1C)OCO2 (centres undefined) | 0
CCNc1nc2nonc2nc1NCC | -1
COc1ccc(-c2nc(CS(=O)(=O)CC(=O)NCCc3cc(OC)ccc3OC)c(C)o2)cc1 | -7
CCN(CC)C1=CC(=O)OC12CCCCC2 | 55* | HIV RNase H inh-2=65*
Cc1ccc(-n2c(CSc3nc(C)cc(C)n3)nnc2SCC(=O)NCc2ccco2)cc1 | 0
